Bioassay records from PubChem BioAssay.
D1 antagonist: human D1 dopamine receptor antagonism | HEK293 TREx D1 cells, calcium flux, dopamine EC80; hits give low values | activity change, negative = inhibition, % at 10 µM | AID 504652 | hit rate 3.2% among 360,000; in the data active = activity change below about -30%; note: % is set by controls: 0 for no effect and ±100 for the full control effect
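Cells carrying a force-coupled, tetracycline-inducible human D1 receptor report calcium flux. Each well gets a 10 s baseline, compound with 180 s monitoring, then an EC80 dopamine stimulus with a second 180 s kinetic read.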
ERG-DNA inh: blocks human ERG Ets domain binding to DNA; P11308; fluorescence polarization, His-ERG Ets domain / labelled DNA; Potency, µM (top dose mostly 76.9 µM), for the others: at the top dose FP activity, negative = inhibition, hits mostly inhibitors; AID 624246; hit rate 0.028% among 370,000; active = well fitted inhibition curve with a large enough effect in the polarisation, with a control signal flat; inconclusive = small, poorly fitted or top-dose-only effect, or effect the other way, or a change in a side signal; inactive = no such curve, though single readings can be large or run the other way; the % refers to the polarisation;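 note: polarization taken with two DNA probes labelled with fluorescein and Texas red; potency is the fitted concentration of half-maximal effect; % of control where 0% means no effect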
Target sequence (P11308 whole entry, looked up, the tested form may be a part): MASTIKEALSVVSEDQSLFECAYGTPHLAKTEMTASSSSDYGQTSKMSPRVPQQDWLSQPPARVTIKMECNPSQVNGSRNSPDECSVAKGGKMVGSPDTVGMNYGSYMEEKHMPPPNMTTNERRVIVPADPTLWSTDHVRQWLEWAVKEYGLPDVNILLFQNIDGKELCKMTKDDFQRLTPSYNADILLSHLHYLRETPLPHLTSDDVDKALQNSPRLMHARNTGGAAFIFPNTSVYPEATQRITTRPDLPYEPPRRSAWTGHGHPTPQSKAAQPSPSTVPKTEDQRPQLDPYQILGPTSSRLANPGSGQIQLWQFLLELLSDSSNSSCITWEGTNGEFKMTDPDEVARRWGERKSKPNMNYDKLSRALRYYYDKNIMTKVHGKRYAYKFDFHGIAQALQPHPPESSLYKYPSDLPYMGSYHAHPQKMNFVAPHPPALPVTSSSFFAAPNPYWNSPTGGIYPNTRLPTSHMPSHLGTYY
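His-tagged ERG Ets domain (1 uM in the protein solution; 300mM KCl, 50mM Tris-HCl, 1mM EDTA, 1mM DTT, pH 7.5) received compound, then a probe mix of 5 nM fluorescein-DNA and 100nM Texas-615-DNA. Fluorescence polarization was read for both dyes.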
D3 antag: antagonists of human D3 dopamine receptor. D3R cells, DiscoveRx beta-arrestin luminescence, antagonist mode; hits give low values. max response, negative = inhibition, %. hit rate 2.5% among 360,000. AID 652054; in the data active = max response below about -50%; inconclusive = no clear call, values can overlap the other calls; note: % is set by controls: 0 for no effect and ±100 for the full control effect
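Cells plated overnight at 1500 cells/well, then exposed to library compounds with dopamine controls for 90 minutes at 37 degrees C. DiscoveRx reagent added for 30–60 minutes at room temperature; luminescence read, quantitative HTS format.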
D1 ag: activates the human D1 dopamine receptor. P21728. HEK293 T-REx D1 cells, calcium flux, agonist mode. activation, % at 2 µM. hit rate 1% among 360,000. AID 504660; in the data active = activation above about 30%; note: 0% is about no effect
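Inducible HEK293 T-REx D1 cells, force-coupled to calcium signalling, were plated at 4000 cells/well with tetracycline and held overnight at 30 C. After no-wash calcium dye loading, compound-evoked calcium rise over 180 s flagged agonists.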
D1 PAM: enhances dopamine response at the human D1 receptor | potentiation, % at 10 µM | AID 504651 | HEK293 TREx D1 cells, calcium flux, dopamine EC20 potentiation | P21728 | hit rate 0.036% among 360,000; in the data active = potentiation above about 30%; note: 0% is about no effect
D3 ag: agonists of human D3 dopamine receptor. P35462. D3R DiscoveRx beta-arrestin cells, luminescence, 90 min. max activation, %. hit rate 0.58% among 410,000. AID 652048; in the data active = max activation above about 30%; note: 0% is about no effect
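Cells at 1500/well, incubated overnight, then treated with pinned compounds (dopamine as control) for 90 min at 37 degrees C. DiscoveRx reagent added for 30 - 60 minutes at room temperature; luminescence read.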
* = called active by the depositor; ? = inconclusive; · = no result shown. This is a sample that favours compounds with a hit; in the whole collection about 6.1% have one here.

SMILES	D1 antagonist	ERG-DNA inh	D3 antag	D1 ag	D1 PAM	D3 ag
S=C(NCCCN1CCOCC1)N1CCN(c2ccccc2)CC1	-4	13%	0	5	11	-3
COc1ccc(CN2CCc3ccccc3C2)cc1Br	6	-2%	-92*	-4	-1	-7
Cc1cc(C)c(S(=O)(=O)N2CCN(C(=O)c3ccc(-n4nc(C)c(Cl)c4C)cc3)CC2)c(C)c1	·	6%	-2	·	·	101*
CN(c1ccccc1)S(=O)(=O)c1ccc(Cl)c(C(=O)Nc2ccncc2)c1	-15	9%	14	15	-8	3
CCCN1C(=O)C(=O)c2cc(Cl)ccc21	·	-4%	-74*	·	·	-35
CCOc1ccc(NS(=O)(=O)c2ccc(NC(=S)NC(C)=O)cc2)cc1	-11	1%	-27	95*	-5	-9
Cc1cc(N2CCOCC2)nc2ccc(NC(=O)CCC(=O)N3CCN(c4ccccc4F)CC3)cc12	-43*	-5%	5	1	0	5
Cc1ccccc1C(=O)Nc1cccc(-c2ccc(N3CCOCC3)nn2)c1	-37*	0%	-1	5	-1	1
Cc1cccc(C(C)(C)C)c1OCCOCCN1CCCC1	-7	5%	?	5	8	-17
COc1ccc(OCC(=O)N2CCN(C(=O)c3ccc(OC)c(OC)c3)CC2)cc1	5	-10%	·	0	2	6
COc1cc(/C=c2\s/c(=C(/C#N)C(=O)N3CCCC3)n(-c3ccccc3)c2=O)ccc1O	0	?	0	138*	0	2
CC(=O)CSc1ccc(-c2nc3ccccc3[nH]2)cn1	10	-16%	-8	0	-7	-1
CCC(Sc1nc(C)cc(C)n1)C(=O)Nc1ccc(S(N)(=O)=O)cc1 (stereo unspecified)	-1	-2%	-1	3	-3	2
CC(C)C[C@H]1CNC(=S)N1CC1CCN(CC2CCCC2)CC1	·	-1%	?	·	·	-45
COCCN(Cc1ccccc1)C(=S)Nc1ccc(Cl)cc1	-36*	7%	-6	4	-10	-6
Cc1c(CCCl)c(Cl)n2c(nc3ccccc32)c1C#N	·	·	-103*	·	·	-6
CC1=NN(c2ccccc2)C(=O)/C1=C/c1cc(C)n(C2CC2)c1C	12	-2%	0	1	-4	2
CC1(CC(=O)N/N=C/c2ccc(OCc3ccc(Cl)cc3Cl)cc2)OCCCO1	-31*	-1%	36	4	-8	5
COc1ccc(-c2cc3ccccc3cn2)cc1	·	-6%	0	-3	0	19
COc1ccc(-c2oc(=O)c3cc(OC)c(OC)cc3c2C#CC2(O)CCCCC2)cc1	·	-3%	29	·	·	10
Cc1ccc(C)c(N2CCN(S(=O)(=O)c3ccc4c(c3)CCN4C(=O)CCC(=O)O)CC2)c1	-34*	-3%	8	1	·	-10
Cc1ccnn1CC(=O)N/N=C/c1ccc2c(c1)OCO2	-47*	1%	?	3	-4	-8
COc1ccc(CCNCc2ccc(OCc3ccccc3)cc2)cc1	19	8%	-8	61*	3	-3
CN(CCC1CCOCC1)C(=O)C1CCC(=O)N(CCc2ccc(Cl)cc2)C1 (stereo unspecified)	-8	1%	15	0	0	2
Cc1oc(-c2ccc(Cl)cc2)nc1CN1CCC(C(=O)NCCCN2CCCC(C)C2)CC1 (stereo unspecified)	-30*	0%	-15	4	-5	-7
SMILES	D1 antagonist	ERG-DNA inh	D3 antag	D1 ag	D1 PAM	D3 ag
Cc1cccc(OCC(=O)N(Cc2ccc(C)o2)C2CCS(=O)(=O)C2)c1 (stereo unspecified)	-20	-7%	1	3	-2	0
Cc1ccc(-c2c(C(=O)N/N=C/c3ccco3)nnn2-c2nonc2N)cc1	31	2%	-18	94*	7	-6
CC(=O)c1ccc(NC(=O)c2ccc(C)c(Br)c2)cc1	-3	-1%	5	13	-8	0
COc1cccc(-c2nc(CS(=O)(=O)CC(=O)NCCc3ccc(Cl)cc3)c(C)o2)c1	-2	1%	·	5	4	-3
Cc1cccc(N2CCN(C(=O)CCNS(=O)(=O)c3ccc4c(c3)oc(=O)n4C)CC2C)c1 (stereo unspecified)	-18	4%	6	11	0	2
CCOc1ccc(NS(=O)(=O)c2ccc3[nH]cc(C(=O)NCC4CCCO4)c(=O)c3c2)cc1 (stereo unspecified)	-12	4%	-55*	5	-3	-2
Cn1nc(OC(=O)Nc2cccc(Cl)c2)cc1C(F)(F)F	-5	-4%	-19	6	2	-2
COc1ccc(N2CCN(C(=O)c3cc4c(-c5cccc(OC)c5)nn(C)c4s3)CC2)cc1	-3	2%	13	4	0	1
Cc1ccc(NC(=O)c2cc(S(=O)(=O)N3CCCC3)cn2C)cc1	9	-7%	6	0	-5	1
Cc1ccc(N2C(=O)c3ccccc3C2(O)c2ccccc2)cc1 (stereo unspecified)	·	-6%	22	·	·	0
CN1CCN(C(=O)CN(C)S(=O)(=O)c2ccc(F)cc2)CC1	-2	1%	7	2	3	-9
Nc1nc(N2CCN(Cc3ccccc3)CC2)n[nH]1	-1	35µM*	21	3	2	51*
CCOC(=O)C1CCN(Cc2nnnn2CCc2ccccc2)CC1	9	2%	-2	2	-1	3
CN(C)c1ccc(/C=C/c2ccc3ccccc3n2)cc1	-5	6%	13	139*	2	-1
OC(COc1ccc2c(c1)CCC2)CN1CCN(c2ccccc2F)CC1 (stereo unspecified)	-30	·	?	9	-6	32*
N#Cc1nc(COc2ccccc2Cl)oc1N1CCCC1	-31*	0%	7	2	-3	-1
O=C(CCCN1C(=O)S/C(=C\C=C\c2ccccc2)C1=O)Nc1ccc(O)cc1	-31*	10%	6	14	0	11
Nc1c(-c2nc(-c3ccccc3)cs2)c2ccccn2c1C(=O)c1ccc2c(c1)OCO2	-8	0%	·	35*	-1	-14
CCc1nc2c(c(=O)c3ccccc3n2C)c(=O)n1C1CCCCCC1	-28	-4%	?	195*	-2	-1
CCCn1cc(S(=O)(=O)CC(=O)NC2CCCCC2)c2ccccc21	3	·	-66*	0	-4	-25
Cc1cc(CNCc2cn(C)nc2-c2ccc(Oc3ccccc3)cc2)on1	2	-5%	3	0	-2	-4
